From PubChem BioAssay AID2355 (The Scripps Research Institute Molecular Screening Center, 2010)
The list shows a part of the results. Values without a mark were called inactive. The source made the active and inactive calls. Rule as the data show it: active = inhibition above about 16%; inactive = the rest.

These molecules were tested against Serine/threonine-protein phosphatase PP1-alpha catalytic subunit (Homo sapiens) (UniProt P62136) (assay: PP1 phosphatase inhibitors, counter-screen for PP5 inhibitor project, biochemical, fluorescence, triplicate (AID 2355)). Settings: PP1 enzyme, fluorescent phosphatase substrate; at 6.7 µM; active compounds read high.
Sequence of Serine/threonine-protein phosphatase PP1-alpha catalytic subunit (Homo sapiens) (P62136 whole entry, looked up): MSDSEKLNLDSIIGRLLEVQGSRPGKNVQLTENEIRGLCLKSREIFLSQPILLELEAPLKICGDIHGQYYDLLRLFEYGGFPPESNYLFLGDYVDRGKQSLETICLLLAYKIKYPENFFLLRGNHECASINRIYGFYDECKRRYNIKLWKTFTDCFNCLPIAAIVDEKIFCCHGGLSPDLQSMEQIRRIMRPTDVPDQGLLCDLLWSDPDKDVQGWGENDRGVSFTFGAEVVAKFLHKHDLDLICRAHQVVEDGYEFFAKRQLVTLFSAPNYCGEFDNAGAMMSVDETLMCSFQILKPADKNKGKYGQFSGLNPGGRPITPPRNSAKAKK

Row | Structure (SMILES) | inhibition
1 | COCCN1C=C2C(=O)C(C)(OC(=O)C3CCCC3)C(=O)C=C2C=C1c1ccsc1 (centres undefined) | 16.6% (active)
2 | CN(C)c1nc(N)nc(CSc2nnnn2-c2cccc3ccccc23)n1 | -1.14%
3 | CCN1CCN(CCNC(=O)c2ccc(/C=C3/Sc4ccccc4N(Cc4cccc(C)c4)C3=O)cc2)CC1 | -16%
4 | O=C(O)c1n[nH]nc1-c1ccccc1 | 0.18%
